Bioassay records as filed in PubChem.
The entries come from a sample that favours hits as a whole.
YB-1 expression = YB-1 expression inhibition; 30,000 tested, 0.37% active; U2OS, qRT-PCR YB-1 vs CDIP delta delta Cp, 16 h; stronger effect = higher value; zero = DMSO, each unit about twofold; delta delta Cp (YB-1 minus CDIP) (test concentration not listed);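 active = delta delta Cp rounded down to an integer at or above 3, about 3 SD of DMSO wells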;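 also: higher means less YB-1 transcript or more CDIP transcript relative to DMSO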
Hedgehog inh = blocks Sonic Hedgehog signaling; inhibition, % (test concentration not listed); 22,000 tested, 2.1% active; Shh-LIGHT2 Gli-luciferase reporter, 30 h; AID 2313;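 active = mean inhibition across valid replicates above about 65%, limit read from the data; inconclusive = mean under the limit, yet half or more replicates past it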;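 also: pathway switched on by Shh-conditioned medium diluted 1 in 25 in low serum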
MITF inhib = inhibitors of MITF; 37,000 tested, 0.28% active; inhibition, % (concentration not given with the values); TRPM1 promoter luciferase, luminescence, 24 h; AID 2240; in the data active = inhibition above about 85%; inconclusive = no clear call, values can overlap the other calls; inactive = below about 68%;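 also: human melanocyte line stably carrying TRPM1 promoter luciferase reporter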
BJeLR viability = BJeLR cell viability reduction; BJeLR fibroblasts viability, CellTiterGlo ATP luminescence, 48 h; HRASV12, hTERT and SV40 LT/ST transformed; 30,000 tested, 0.64% active; viability loss activity score, % (no concentration beside the values); AID 2275; in the data active = viability loss activity score above about 50%; inconclusive = no clear call, values can overlap the other calls; inactive = below about 35%;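 also: higher score means fewer live cells and less ATP luminescence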
Numbers stand for hits; i = inactive; ? = inconclusive; nt = not tested or not shown.

SMILES	YB-1 expression	Hedgehog inh	MITF inhib	BJeLR viability
CC(C)NC(=O)N(C)C[C@@H]1Oc2ccc(NC(=O)Nc3cccc4ccccc34)cc2C(=O)N([C@@H](C)CO)C[C@@H]1C	i	nt	i	i
Cc1ccc(S(=O)(=O)N(C)C[C@@H]2Oc3c(NC(=O)Nc4ccc(F)cc4)cccc3C(=O)N([C@H](C)CO)C[C@@H]2C)cc1	i	117	i	i
CC(=O)N1c2ccccc2N=C(c2ccc(C)cc2)CC1c1ccccc1 (stereo unspecified)	nt	nt	nt	i
CC(=O)Oc1ccc(-c2coc3cc(OC(C)=O)cc(OC(C)=O)c3c2=O)cc1	i	i	i	i
C[C@H](CO)N1C[C@H](C)[C@H](CN(C)Cc2ccccc2)Oc2ccc(NS(=O)(=O)c3ccc(Cl)cc3)cc2C1=O	6.1	nt	i	i
CC(C)C(=O)Nc1ccccc1C(F)(F)F	nt	nt	nt	i
C=CCn1c(=S)sc2c(SCC(N)=O)ncnc21	nt	nt	nt	i
C=CCn1c(=S)sc2c(Sc3nnc(-c4ccco4)o3)ncnc21	i	73	i	63
Cc1noc(C)c1NC(=O)N(C)C[C@@H]1Oc2ccc(NS(=O)(=O)c3ccc(F)cc3)cc2C(=O)N([C@H](C)CO)C[C@H]1C	i	i	i	i
COc1cc(OC)c(O[C@@H]2O[C@H](COC(=O)c3cc(O)c(O)c(O)c3)[C@@H](O)[C@H](O)[C@H]2O)c(OC)c1	5.6	i	i	i
COc1cccc(-c2cc(NCc3ccc4c(c3)OCO4)nc(N)n2)c1	i	?	i	60
O=c1[nH]c2ccccc2c(=O)n1CCc1ccccc1	nt	nt	nt	i
C[C@H](CO)N1C[C@H](C)[C@H](CN(C)C(=O)NC2CCCCC2)Oc2c(NS(=O)(=O)c3cccs3)cccc2C1=O	i	68	i	i
C[C@H](CO)N1C[C@H](C)[C@H](CN(C)Cc2ccc(Cl)c(Cl)c2)Oc2c(NS(=O)(=O)c3ccc(F)cc3)cccc2C1=O	i	86	i	i
C[C@H](CO)N1C[C@H](C)[C@H](CN(C)S(=O)(=O)c2ccc(F)cc2)Oc2c(NC(=O)Nc3ccc(F)cc3)cccc2C1=O	i	101	i	i
CC(C)Oc1ccc(NC(=O)CCN2C(=O)c3ccccc3C2=O)cc1	nt	nt	i	nt
CC(=O)OC[C@H]1O[C@@H](Oc2cc(OC(C)=O)c3c(=O)cc(-c4ccc(OC(C)=O)cc4)oc3c2)[C@H](OC(C)=O)[C@@H](OC(C)=O)[C@@H]1OC(C)=O	i	65	i	i
C[C@H](CO)N1C[C@H](C)[C@H](CN(C)Cc2ccc3c(c2)OCO3)Oc2ccc(NC(=O)C3CCCCC3)cc2CC1=O	i	i	i	nt
C/C=C(/C)C(=O)O[C@@H]1c2cc(OC)c(OC)cc2-c2c(ccc(OC)c2OC)C[C@H]2C(=O)OC[C@H]12	i	i	i	i
C[C@@H]1CN([C@H](C)CO)C(=O)c2cccc(NC(=O)C3CC3)c2O[C@@H]1CN(C)Cc1ccc(Cl)c(Cl)c1	i	78	i	i
COc1cc(CC(C)C(C)Cc2ccc(O)c(OC)c2)ccc1O (stereo unspecified)	i	i	i	118
CCn1c2ccccc2c2cc(/C=N/NC(=O)CCCCCCC(=O)Nc3ccccc3O)ccc21	i	nt	nt	nt
COc1cc([C@@H]2c3cc4c(cc3[C@@H](O[C@@H]3O[C@@H]5CO[C@@H](C)O[C@H]5[C@H](O)[C@H]3O)[C@H]3COC(=O)[C@H]23)OCO4)cc(OC)c1O	i	i	i	i
Cc1ccc(S(=O)(=O)N(C)C[C@@H]2Oc3c(NC(=O)Nc4ccc(F)cc4)cccc3C(=O)N([C@@H](C)CO)C[C@@H]2C)cc1	i	108	i	i
COc1ccc(/C=C/C(=O)CC(=O)/C=C/c2cccc(O)c2OC)cc1O	i	69	i	i
SMILES	YB-1 expression	Hedgehog inh	MITF inhib	BJeLR viability
COc1cc(/C=C/C(=O)CC(=O)/C=C/c2ccc(O)c(OC)c2)ccc1O	i	i	i	i
COc1ccc(NC(=O)Nc2ccc3c(c2)C(=O)N([C@H](C)CO)C[C@H](C)[C@H](CN(C)S(=O)(=O)c2ccc(F)cc2)O3)cc1	10	nt	i	i
COc1ccc(C2=Nc3ccccc3SC(c3ccccc3)C2)cc1 (stereo unspecified)	i	80	i	i
C[C@@H]1CCCCO[C@@H](CN(C)C(=O)NC2CCCCC2)[C@@H](C)CN([C@H](C)CO)C(=O)c2cc(NC(=O)Nc3ccccc3)ccc2O1	i	i	i	nt
CS(=O)(=O)N(CC(=O)Nc1ccc(F)c(F)c1)c1ccccc1Cl	nt	nt	i	nt
COc1ccc(S(=O)(=O)Nc2ccc3c(c2)C(=O)N([C@H](C)CO)C[C@H](C)[C@@H](CN(C)S(C)(=O)=O)O3)cc1	16	i	i	i
CCCN(CCC)C(=O)c1cnn(-c2ccccc2)c1NC(=O)c1ccccc1	i	i	i	i
C[C@@H]1CN([C@@H](C)CO)C(=O)c2cccc(N(C)C)c2O[C@@H]1CN(C)Cc1ccc2c(c1)OCO2	12	i	i	i
COc1cc(CC(CO)C(CO)Cc2cc(OC)c(O)c(-c3cc(CC(CO)C(CO)Cc4ccc(O)c(OC)c4)cc(OC)c3O)c2)ccc1O (stereo unspecified)	i	i	nt	nt
Cc1ccc(S(=O)(=O)Nc2ccc3c(c2)C(=O)N([C@H](C)CO)C[C@H](C)[C@@H](CN(C)Cc2ccccc2)OCCCC[C@@H](C)O3)cc1	i	68	i	nt
C[C@@H]1CN([C@@H](C)CO)C(=O)c2cccc(NS(=O)(=O)c3cccs3)c2O[C@@H]1CN(C)Cc1ccc(Cl)c(Cl)c1	i	i	i	i
O=C(Nc1cccs1)Nc1nnc(C2CC2)s1	nt	nt	nt	i
C[C@H](CO)N1C[C@H](C)[C@H](CN(C)Cc2ccc(Cl)c(Cl)c2)Oc2c(NC(=O)C3CCCCC3)cccc2C1=O	i	i	i	i
O=S(=O)(c1ccc(OC(F)(F)F)cc1)N1CCNCC1	nt	nt	nt	i
COc1cc([C@@H]2c3cc4c(cc3[C@H](O)[C@H]3COC(=O)[C@H]23)OCO4)cc(OC)c1OC	i	91	i	54
C[C@H](CO)N1C[C@H](C)[C@H](CN(C)Cc2ccc(Cl)c(Cl)c2)Oc2c(NS(=O)(=O)c3cccs3)cccc2C1=O	i	98	i	i
C[C@@H]1CN([C@H](C)CO)C(=O)c2cc(NS(C)(=O)=O)ccc2O[C@H]1CN(C)C(=O)Nc1ccc(C(F)(F)F)cc1	i	i	i	i
COc1ccc(S(=O)(=O)Nc2cccc3c2O[C@@H](CN(C)Cc2ccc(Cl)c(Cl)c2)[C@@H](C)CN([C@H](C)CO)C3=O)cc1	i	115	i	i
C[C@@H]1CN([C@H](C)CO)C(=O)c2cccc(N(C)C)c2O[C@H]1CN(C)Cc1ccc2c(c1)OCO2	i	i	i	i
C[C@@H]1CN([C@H](C)CO)C(=O)c2cccc(NS(=O)(=O)c3cccs3)c2O[C@H]1CN(C)C(=O)NC1CCCCC1	i	i	i	i
C[C@@H]1CN([C@@H](C)CO)C(=O)c2cccc(NC(=O)Nc3ccc(F)cc3)c2O[C@@H]1CN(C)S(=O)(=O)c1ccc(F)cc1	i	i	i	i
COc1cc([C@@H]2c3cc4c(cc3[C@H](O)[C@H]3COC(=O)[C@@H]23)OCO4)cc(OC)c1OC	i	75	i	93
